Source: PubChem BioAssay (National Center for Advancing Translational Sciences (NCATS))
Rows were chosen to be rich in hits. Some 9.3% of all compounds tested hit in one or more screens of this group.
Rab9 promoter act: activates the Rab9 promoter | Huh7 Rab9 promoter-luciferase reporter, luminescence, 24 h | Potency, µM (doses to about 9.22 µM), usual class: activators | 320,000 compounds, 2.8% hits | AID 485297; further: nearly all actives have a fitted effect of over 60% in size
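Promoter activation is measured as luciferase luminescence in Huh7 cells stably transfected with a Rab9 promoter–luciferase construct, following 24 h compound exposure at 37 °C and 10 min reagent incubation at ambient temperature.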
NPC1 promoter act: activators of NPC1 promoter. Huh7 NPC1 promoter luciferase reporter, 24 h. Potency, µM (titrated, usually from 9.22 µM), usual class: activators. 320,000 compounds, 2.4% hits. AID 485313; further: nearly all actives have a fitted effect of over 60% in size
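Huh7 cells stably carrying NPC1 promoter–luciferase, plated in Opti-MEM with 10% FBS for 2 h, were exposed to compound in DMSO for 24 h at 37 °C; luciferase reagent was added for 10 min and luminescence read.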
FLuc modulator: firefly luciferase modulation, counter-screen for miR-21 project; P08659; 360,000 compounds, 6.9% hits; AID 588342; Potency, µM (series often up to 57.5 µM), most hits filed as inhibitors; purified FLuc, Km substrates, luminescence inhibition; further: nearly all actives have a fitted effect of over 55% in size
Target sequence (P08659 whole entry, looked up): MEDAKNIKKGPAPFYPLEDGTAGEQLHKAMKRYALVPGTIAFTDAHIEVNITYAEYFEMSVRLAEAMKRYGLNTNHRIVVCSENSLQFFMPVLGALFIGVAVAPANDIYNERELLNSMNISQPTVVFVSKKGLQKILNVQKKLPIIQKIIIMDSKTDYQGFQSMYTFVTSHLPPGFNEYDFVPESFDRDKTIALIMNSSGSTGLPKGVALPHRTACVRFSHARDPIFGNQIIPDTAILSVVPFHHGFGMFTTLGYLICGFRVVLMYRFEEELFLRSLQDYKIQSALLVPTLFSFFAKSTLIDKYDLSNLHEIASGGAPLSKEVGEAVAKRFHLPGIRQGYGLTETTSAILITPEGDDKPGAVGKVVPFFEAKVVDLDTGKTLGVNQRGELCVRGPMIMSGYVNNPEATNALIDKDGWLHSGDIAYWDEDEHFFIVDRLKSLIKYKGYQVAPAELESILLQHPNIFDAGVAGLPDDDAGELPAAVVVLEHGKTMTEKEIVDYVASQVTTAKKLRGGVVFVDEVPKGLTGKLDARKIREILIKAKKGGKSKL
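Biochemical qHTS of compounds, final roughly 60 µM downward over six points, against 10 nM purified firefly luciferase using Km concentrations of substrates (10 uM D-luciferin, 10 uM ATP) in Tris acetate pH 7.5 buffer; luminescence output.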
ELG1 genotox: genotoxicity induction in ELG1-luciferase HEK293T cells; HEK293T ELG1-luciferase reporter, luminescence, 16 h; Potency, µM (highest dose often 46 µM), most hits filed as activators; 330,000 compounds, 1.3% hits; AID 504466; further: nearly all actives have a fitted effect of over 60% in size
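HEK293T cells expressing luciferase-tagged ELG1 were treated with compound or DMSO for 16 hr at 37°C. Luciferase activity was then read after 30 min with ONE-Glo at room temperature; rising signal flags genetic stress.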
SMN2 splice enh: enhancers of SMN2 splice variant expression; 210,000 compounds, 2.8% hits; Potency, µM (highest dose often 46.1 µM), most hits filed as activators; HEK293 SMN2-luciferase splicing reporter, luminescence, 30-36 h; further: nearly all actives have a fitted effect of over 55% in size
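HEK293 cells carry an SMN2 […]–luciferase reporter in which exon 7 inclusion puts luciferase in frame. Cells were plated 10-12 h before compound addition, then incubated 30-36 h at 37C. ONE-Glo luminescence was read; sodium butyrate at 4.5 mM final served as control.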
ELG1 DNA repair: blocks ELG1-dependent DNA repair in HEK293T cells; Potency, µM (titrated, usually from 46.1 µM), actives largely listed as inhibitors; HEK293T ELG1-luciferase reporter, luminescence, 16 h; DNA damage induced by 5-fluorouridine; 330,000 compounds, 2.3% hits; further: nearly all actives have a fitted effect of over 55% in size
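5-Fluorouridine DNA damage + compound/DMSO, 2,000 cells/well, 16 h, 37 °C/5% CO2. ONE-Glo, 30 min RT, luminescence. Readout = decrease in reporter signal.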
Numbers stand for hits; [ ] = remark or other dose. The call rests on the fitted dose curve; in most records, active means well fitted curve in the direction sought with a large enough effect; inconclusive means small, poorly fitted or top-dose-only effect, or another doubt; inactive means no such curve, though single readings can be large; an effect the other way counts as inactive or inconclusive.

O=C(CCC1CCCCC1=O)c1ccccc1 (stereo unspecified) was read as Rab9 promoter act inactive, NPC1 promoter act inactive, FLuc modulator inconclusive, ELG1 genotox inactive, SMN2 splice enh inactive and ELG1 DNA repair inconclusive.
Screening Cc1ccc(/C=[N+](\[O-])c2ccc(N(C)C)cc2)c2nsnc12 returned Rab9 promoter act 1.12µM, NPC1 promoter act inconclusive, FLuc modulator 1.35µM, ELG1 genotox inactive, SMN2 splice enh 10µM and ELG1 DNA repair inconclusive.
`CCOc1ccc2nc(NC(=O)CS(=O)(=O)c3ccc(Cl)cc3)sc2c1` gave FLuc modulator inactive.
For O=C(NCCc1ccccc1)c1n[nH]c2ccccc12 the results were Rab9 promoter act 3.5µM, NPC1 promoter act 2.5µM, FLuc modulator 11µM, ELG1 genotox inconclusive, SMN2 splice enh 11µM and ELG1 DNA repair inconclusive.
Screening Cc1nc(C)c(C(=O)NCCC(c2ccccc2)c2ccccc2)o1 returned Rab9 promoter act inactive, NPC1 promoter act inactive, FLuc modulator inactive, ELG1 genotox inactive, SMN2 splice enh inactive and ELG1 DNA repair 5.8µM.
`O=C(Nc1cccc2nsnc12)c1cccnc1` gave Rab9 promoter act inactive, NPC1 promoter act inactive, FLuc modulator inactive, ELG1 genotox inactive, SMN2 splice enh inactive and ELG1 DNA repair inactive.
`O=C(NC(=S)Nc1ccc2nc[nH]c2c1)c1ccccc1` gave Rab9 promoter act 4µM, NPC1 promoter act 2.8µM, FLuc modulator inconclusive, ELG1 genotox inconclusive and ELG1 DNA repair inconclusive.
Screening CC1=C(C(=O)Nc2ccccc2)C(c2ccc(Br)cc2)n2nc(CCCO)nc2N1 (stereo unspecified) returned FLuc modulator inactive and SMN2 splice enh inactive.
`CC(C)C(=O)Nc1cccc(C(=O)Nc2ccccc2C(=O)O)c1` gave Rab9 promoter act inactive, NPC1 promoter act inactive, FLuc modulator 7.6µM, ELG1 genotox inactive, SMN2 splice enh inactive and ELG1 DNA repair inconclusive.
Screening COc1ccc(/C=N/Nc2nc(Nc3ccccc3)nc(N3CCCCC3)n2)c(OC)c1 returned Rab9 promoter act inactive, NPC1 promoter act inactive, FLuc modulator 6.7µM, ELG1 genotox inactive, SMN2 splice enh inactive and ELG1 DNA repair 21µM.
CCOc1ccc(N(CC(=O)NCc2ccccc2C)S(C)(=O)=O)cc1 was read as Rab9 promoter act inconclusive, NPC1 promoter act 3.2µM, FLuc modulator 13µM, ELG1 genotox inconclusive and ELG1 DNA repair inconclusive.
`COc1cccc(CNC(=O)c2ccncc2)c1` gave Rab9 promoter act inactive, NPC1 promoter act inactive, FLuc modulator 17µM, ELG1 genotox inactive and ELG1 DNA repair inactive.
`CSc1nc2ccc3nc(NC(=O)c4ccccc4)sc3c2s1` gave Rab9 promoter act 3.5µM, NPC1 promoter act 3.2µM, FLuc modulator inconclusive, ELG1 genotox inconclusive, SMN2 splice enh inconclusive and ELG1 DNA repair inconclusive.
CC(C)c1ccc(/C=N/NC(=O)c2ccc(-n3cnnn3)cc2)cc1 was read as Rab9 promoter act inactive, NPC1 promoter act inactive, FLuc modulator 5.4µM, ELG1 genotox inactive and ELG1 DNA repair inconclusive.
For Cc1ccc(C(=O)NCCc2c[nH]c3ccccc23)c(C)c1 the results were Rab9 promoter act 3.16µM, NPC1 promoter act 1.58µM, FLuc modulator 6.75µM, ELG1 genotox inactive and ELG1 DNA repair inconclusive.
`O=C(OCc1ccc(COC(=O)c2ccccn2)cc1)c1ccccn1` gave Rab9 promoter act inactive, NPC1 promoter act inactive, FLuc modulator inactive[2.3 µM], ELG1 genotox inactive, SMN2 splice enh inactive and ELG1 DNA repair inactive.
For Cc1ccc(-c2nc3ccccn3c2NCc2ccc3c(c2)OCO3)cc1 the results were Rab9 promoter act inconclusive, NPC1 promoter act inconclusive, FLuc modulator 12µM, ELG1 genotox inactive, SMN2 splice enh inconclusive and ELG1 DNA repair inconclusive.
`Oc1ccc(-c2csc(Nc3ccccn3)n2)cc1` gave Rab9 promoter act 3.16µM, NPC1 promoter act 2µM, FLuc modulator 6.75µM, ELG1 genotox 7.3µM and ELG1 DNA repair inconclusive.
O=C(c1cnccn1)N1CCC2(CCCN(c3ccccc3)C2)CC1 was read as SMN2 splice enh inactive.
Cc1ccc(-c2nnc(Cc3ccc([N+](=O)[O-])cc3)o2)cc1 was read as Rab9 promoter act 2.2µM, NPC1 promoter act inconclusive, FLuc modulator inactive, ELG1 genotox inconclusive and ELG1 DNA repair inconclusive.
For CC(=O)c1c[nH]c(C(=O)NCC2CCCO2)c1 (stereo unspecified) the results were Rab9 promoter act inactive, NPC1 promoter act inactive, FLuc modulator inactive, ELG1 genotox inactive, SMN2 splice enh inactive and ELG1 DNA repair inactive.
`CC1(C)CC(NC(=O)c2cc(COc3cccc(C(F)(F)F)c3)on2)CCO1` (stereo unspecified) gave Rab9 promoter act inactive, NPC1 promoter act inactive, FLuc modulator inconclusive, ELG1 genotox inconclusive and ELG1 DNA repair inconclusive.
`O=C(/C=C/c1cn(-c2ccccc2)nc1-c1cccnc1)c1ccco1` gave Rab9 promoter act inactive, NPC1 promoter act inactive, FLuc modulator 9.5µM, ELG1 genotox inactive, SMN2 splice enh inactive and ELG1 DNA repair inactive.
`Cc1ccc(OCCC(=O)OCC(=O)NCCc2ccc(Cl)cc2)cc1` gave Rab9 promoter act inactive, NPC1 promoter act inactive, FLuc modulator inactive, ELG1 genotox inactive and ELG1 DNA repair inactive.
COc1ccc(OCC(=O)Nc2ccccc2O)cc1 was read as Rab9 promoter act inconclusive, NPC1 promoter act inactive, FLuc modulator 21µM, ELG1 genotox 9.2µM, SMN2 splice enh inactive and ELG1 DNA repair inconclusive.
Screening Cc1ccc(NC(=O)COc2ccc(Br)cc2CO)cc1S(=O)(=O)N1CCOCC1 returned ELG1 genotox inactive and ELG1 DNA repair 21µM.
For CCN1C(=O)[C@H]2[C@H]3CN=C(SCc4ccc(Cl)cc4)N3[C@@](CC)(C(=O)OC)[C@H]2C1=O the results were ELG1 genotox inactive and ELG1 DNA repair inactive.
For Cc1ccc(S(=O)(=O)Nc2nc3ccccc3s2)cc1 the results were Rab9 promoter act inactive, NPC1 promoter act inactive, FLuc modulator inactive, ELG1 genotox inactive, SMN2 splice enh inactive and ELG1 DNA repair inactive.
`C/C(=N\NC(=O)c1ccc(Br)cc1)c1ccccc1` gave Rab9 promoter act 1.26µM, NPC1 promoter act 0.562µM, FLuc modulator 3.38µM, ELG1 genotox inconclusive, SMN2 splice enh 12.6µM and ELG1 DNA repair inconclusive.
O=C(COC(=O)C1CC2CCCC(C1)C2=O)NNC(=O)c1ccccc1Br (stereo unspecified) was read as Rab9 promoter act inactive, NPC1 promoter act inactive, FLuc modulator inactive, ELG1 genotox inactive and ELG1 DNA repair inactive.
